The record followed here is ChEMBL document CHEMBL2218924, “A broad activity screen in support of a chemogenomic map for kinase signalling research and drug discovery” (Biochem J, 2013).

Test [1] deals with Death-associated protein kinase 1 (Homo sapiens) (UniProt P53355). To be noted: at 10 µM.
For test [2], the target named is Death-associated protein kinase 2 (Homo sapiens) (UniProt Q9UIK4). To be noted: at 1 µM.
The target is the same in test [3]. The settings on record: at 10 µM.
Test [4] addresses T1, Serine/threonine-protein kinase DCLK2 (Homo sapiens) (UniProt Q8N568).
T1 sequence (whole entry): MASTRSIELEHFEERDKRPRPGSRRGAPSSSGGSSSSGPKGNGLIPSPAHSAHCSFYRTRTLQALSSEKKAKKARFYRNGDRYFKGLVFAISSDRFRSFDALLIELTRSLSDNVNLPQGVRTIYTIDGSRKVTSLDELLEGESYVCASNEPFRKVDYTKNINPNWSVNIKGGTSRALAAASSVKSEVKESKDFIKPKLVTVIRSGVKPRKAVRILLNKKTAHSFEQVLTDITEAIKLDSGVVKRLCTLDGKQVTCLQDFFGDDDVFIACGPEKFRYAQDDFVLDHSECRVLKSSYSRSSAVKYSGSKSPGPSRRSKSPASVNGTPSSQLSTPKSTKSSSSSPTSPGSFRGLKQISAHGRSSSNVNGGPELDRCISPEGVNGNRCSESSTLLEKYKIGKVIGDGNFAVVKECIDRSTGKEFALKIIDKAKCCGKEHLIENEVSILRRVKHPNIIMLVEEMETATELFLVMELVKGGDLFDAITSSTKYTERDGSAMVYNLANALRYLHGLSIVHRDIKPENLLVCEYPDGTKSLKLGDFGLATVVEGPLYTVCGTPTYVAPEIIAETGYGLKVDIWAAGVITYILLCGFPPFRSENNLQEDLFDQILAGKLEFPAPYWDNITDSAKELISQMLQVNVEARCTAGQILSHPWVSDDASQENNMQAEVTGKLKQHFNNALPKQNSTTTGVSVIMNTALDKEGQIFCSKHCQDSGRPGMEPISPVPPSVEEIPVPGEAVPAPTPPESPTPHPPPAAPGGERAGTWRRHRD
To be noted: at 1 µM.

In test [5] the target is T1, Serine/threonine-protein kinase DCLK2 (Homo sapiens). The settings on record: at 10 µM.
The target in test [6] is T2, Discoidin domain-containing receptor 2 (Homo sapiens) (UniProt Q16832).
T2 sequence (whole entry): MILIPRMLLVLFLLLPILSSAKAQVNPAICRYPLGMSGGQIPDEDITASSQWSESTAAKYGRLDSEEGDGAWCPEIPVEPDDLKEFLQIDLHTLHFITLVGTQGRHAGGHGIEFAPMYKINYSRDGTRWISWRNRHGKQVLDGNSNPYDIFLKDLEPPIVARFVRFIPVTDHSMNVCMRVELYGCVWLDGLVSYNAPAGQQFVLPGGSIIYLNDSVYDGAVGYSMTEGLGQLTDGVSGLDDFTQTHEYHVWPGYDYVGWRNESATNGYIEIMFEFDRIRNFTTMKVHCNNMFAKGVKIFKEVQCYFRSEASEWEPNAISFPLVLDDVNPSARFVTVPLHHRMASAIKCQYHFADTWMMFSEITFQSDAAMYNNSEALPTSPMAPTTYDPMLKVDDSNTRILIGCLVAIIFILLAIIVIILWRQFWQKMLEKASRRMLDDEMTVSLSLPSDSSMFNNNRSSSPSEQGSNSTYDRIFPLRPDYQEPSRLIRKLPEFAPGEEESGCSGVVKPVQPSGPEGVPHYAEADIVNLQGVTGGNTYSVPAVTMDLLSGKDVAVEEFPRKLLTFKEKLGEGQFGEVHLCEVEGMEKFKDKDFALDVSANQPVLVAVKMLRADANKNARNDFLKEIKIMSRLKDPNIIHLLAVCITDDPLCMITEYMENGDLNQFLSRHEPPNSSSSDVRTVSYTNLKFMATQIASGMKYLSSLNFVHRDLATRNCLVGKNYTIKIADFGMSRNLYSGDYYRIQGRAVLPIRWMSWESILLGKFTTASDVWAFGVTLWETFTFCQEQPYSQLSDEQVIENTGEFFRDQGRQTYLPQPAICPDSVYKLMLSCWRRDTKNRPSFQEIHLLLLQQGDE
To be noted: at 1 µM.

Test [7] deals with T2, Discoidin domain-containing receptor 2 (Homo sapiens). The settings on record: at 10 µM.
For test [8], the target named is T3, Myotonin-protein kinase (Homo sapiens) (UniProt Q09013).
T3 sequence (whole entry): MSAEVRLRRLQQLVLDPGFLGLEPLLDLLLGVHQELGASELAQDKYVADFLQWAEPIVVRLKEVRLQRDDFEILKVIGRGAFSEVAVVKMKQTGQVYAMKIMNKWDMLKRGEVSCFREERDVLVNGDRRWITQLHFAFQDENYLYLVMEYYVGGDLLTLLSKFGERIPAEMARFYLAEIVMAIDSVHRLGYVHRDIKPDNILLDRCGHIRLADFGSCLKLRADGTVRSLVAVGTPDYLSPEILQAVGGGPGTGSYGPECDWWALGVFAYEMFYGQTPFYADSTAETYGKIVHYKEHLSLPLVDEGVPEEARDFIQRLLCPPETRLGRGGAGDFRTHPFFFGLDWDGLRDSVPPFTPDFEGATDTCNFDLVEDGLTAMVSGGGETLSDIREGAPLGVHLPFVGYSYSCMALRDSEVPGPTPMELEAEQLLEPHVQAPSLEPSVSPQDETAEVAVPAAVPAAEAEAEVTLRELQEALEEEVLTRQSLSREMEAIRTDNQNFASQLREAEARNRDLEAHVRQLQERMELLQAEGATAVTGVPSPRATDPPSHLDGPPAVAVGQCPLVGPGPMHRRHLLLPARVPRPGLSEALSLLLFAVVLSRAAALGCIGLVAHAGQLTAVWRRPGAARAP
The settings on record: at 1 µM.

In test [9] the target is T3, Myotonin-protein kinase (Homo sapiens). To be noted: at 10 µM.
The target of test [10] is T4, Serine/threonine-protein kinase 17A (Homo sapiens) (UniProt Q9UEE5).
T4 sequence (whole entry): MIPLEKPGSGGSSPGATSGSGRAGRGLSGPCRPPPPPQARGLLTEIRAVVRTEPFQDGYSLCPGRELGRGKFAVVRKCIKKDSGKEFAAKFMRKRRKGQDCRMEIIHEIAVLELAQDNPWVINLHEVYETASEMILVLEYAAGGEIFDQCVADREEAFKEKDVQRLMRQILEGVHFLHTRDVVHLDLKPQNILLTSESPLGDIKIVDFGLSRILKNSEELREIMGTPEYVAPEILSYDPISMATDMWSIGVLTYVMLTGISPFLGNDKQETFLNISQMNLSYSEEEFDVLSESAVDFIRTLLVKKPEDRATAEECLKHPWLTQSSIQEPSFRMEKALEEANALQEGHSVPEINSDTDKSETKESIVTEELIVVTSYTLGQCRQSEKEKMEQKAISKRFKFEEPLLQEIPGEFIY
The settings on record: at 1 µM.

For test [11], the target named is T4, Serine/threonine-protein kinase 17A (Homo sapiens). To be noted: at 10 µM.
Test [12] has as its target T5, Dual specificity tyrosine-phosphorylation-regulated kinase 2 (Homo sapiens) (UniProt Q92630).
T5 sequence (whole entry): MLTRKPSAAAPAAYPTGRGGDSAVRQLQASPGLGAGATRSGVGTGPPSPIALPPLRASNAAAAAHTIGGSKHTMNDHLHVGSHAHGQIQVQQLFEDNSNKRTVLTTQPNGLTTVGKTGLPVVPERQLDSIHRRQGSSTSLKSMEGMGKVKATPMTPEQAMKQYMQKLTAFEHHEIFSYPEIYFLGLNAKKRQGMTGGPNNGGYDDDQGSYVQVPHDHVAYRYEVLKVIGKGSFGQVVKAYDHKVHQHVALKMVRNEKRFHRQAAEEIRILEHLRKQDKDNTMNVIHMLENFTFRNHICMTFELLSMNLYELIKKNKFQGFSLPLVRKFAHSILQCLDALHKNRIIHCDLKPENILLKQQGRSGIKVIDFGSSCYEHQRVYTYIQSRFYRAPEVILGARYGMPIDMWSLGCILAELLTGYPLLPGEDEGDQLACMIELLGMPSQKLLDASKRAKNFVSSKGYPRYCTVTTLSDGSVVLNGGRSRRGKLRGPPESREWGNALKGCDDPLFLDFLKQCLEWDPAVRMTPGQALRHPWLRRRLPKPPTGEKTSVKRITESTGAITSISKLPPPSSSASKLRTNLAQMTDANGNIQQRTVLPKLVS
To be noted: at 1 µM.

For test [13], the target named is T5, Dual specificity tyrosine-phosphorylation-regulated kinase 2 (Homo sapiens). The settings on record: at 10 µM.
Test [14] concerns the target T6, Ephrin type-A receptor 1 (Homo sapiens) (UniProt P21709).
T6 sequence (whole entry): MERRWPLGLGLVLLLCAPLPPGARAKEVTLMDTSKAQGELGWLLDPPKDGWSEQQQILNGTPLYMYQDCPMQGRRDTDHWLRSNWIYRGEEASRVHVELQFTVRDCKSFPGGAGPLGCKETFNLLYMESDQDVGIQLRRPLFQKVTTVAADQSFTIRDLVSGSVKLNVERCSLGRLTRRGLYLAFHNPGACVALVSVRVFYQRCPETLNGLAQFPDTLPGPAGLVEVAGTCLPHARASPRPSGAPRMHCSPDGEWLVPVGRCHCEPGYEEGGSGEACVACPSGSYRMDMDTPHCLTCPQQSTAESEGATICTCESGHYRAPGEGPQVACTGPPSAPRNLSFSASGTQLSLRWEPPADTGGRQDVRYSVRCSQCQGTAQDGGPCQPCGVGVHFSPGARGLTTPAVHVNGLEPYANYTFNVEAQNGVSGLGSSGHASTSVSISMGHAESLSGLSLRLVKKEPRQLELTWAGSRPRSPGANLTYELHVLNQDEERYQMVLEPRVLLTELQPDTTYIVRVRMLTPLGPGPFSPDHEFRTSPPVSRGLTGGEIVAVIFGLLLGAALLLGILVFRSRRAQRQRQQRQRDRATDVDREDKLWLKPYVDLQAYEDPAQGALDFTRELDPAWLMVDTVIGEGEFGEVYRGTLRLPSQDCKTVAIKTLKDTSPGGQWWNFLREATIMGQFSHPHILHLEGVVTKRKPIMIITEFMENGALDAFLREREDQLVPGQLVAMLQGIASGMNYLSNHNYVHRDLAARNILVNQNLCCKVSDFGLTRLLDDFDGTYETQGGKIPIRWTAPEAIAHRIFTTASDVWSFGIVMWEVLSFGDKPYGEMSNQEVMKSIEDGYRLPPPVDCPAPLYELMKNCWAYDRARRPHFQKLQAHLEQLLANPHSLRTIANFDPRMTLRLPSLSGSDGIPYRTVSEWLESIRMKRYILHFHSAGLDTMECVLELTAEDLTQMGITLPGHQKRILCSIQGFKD
To be noted: at 1 µM.

Test [15] deals with T6, Ephrin type-A receptor 1 (Homo sapiens). To be noted: at 10 µM.
Test [16] has as its target Ephrin type-A receptor 2 (Homo sapiens) (UniProt P29317). The settings on record: at 1 µM.
For test [17] the target is unchanged. The settings on record: at 10 µM.
Test [18] has as its target T7, Ephrin type-A receptor 3 (Homo sapiens) (UniProt P29320).
T7 sequence (whole entry): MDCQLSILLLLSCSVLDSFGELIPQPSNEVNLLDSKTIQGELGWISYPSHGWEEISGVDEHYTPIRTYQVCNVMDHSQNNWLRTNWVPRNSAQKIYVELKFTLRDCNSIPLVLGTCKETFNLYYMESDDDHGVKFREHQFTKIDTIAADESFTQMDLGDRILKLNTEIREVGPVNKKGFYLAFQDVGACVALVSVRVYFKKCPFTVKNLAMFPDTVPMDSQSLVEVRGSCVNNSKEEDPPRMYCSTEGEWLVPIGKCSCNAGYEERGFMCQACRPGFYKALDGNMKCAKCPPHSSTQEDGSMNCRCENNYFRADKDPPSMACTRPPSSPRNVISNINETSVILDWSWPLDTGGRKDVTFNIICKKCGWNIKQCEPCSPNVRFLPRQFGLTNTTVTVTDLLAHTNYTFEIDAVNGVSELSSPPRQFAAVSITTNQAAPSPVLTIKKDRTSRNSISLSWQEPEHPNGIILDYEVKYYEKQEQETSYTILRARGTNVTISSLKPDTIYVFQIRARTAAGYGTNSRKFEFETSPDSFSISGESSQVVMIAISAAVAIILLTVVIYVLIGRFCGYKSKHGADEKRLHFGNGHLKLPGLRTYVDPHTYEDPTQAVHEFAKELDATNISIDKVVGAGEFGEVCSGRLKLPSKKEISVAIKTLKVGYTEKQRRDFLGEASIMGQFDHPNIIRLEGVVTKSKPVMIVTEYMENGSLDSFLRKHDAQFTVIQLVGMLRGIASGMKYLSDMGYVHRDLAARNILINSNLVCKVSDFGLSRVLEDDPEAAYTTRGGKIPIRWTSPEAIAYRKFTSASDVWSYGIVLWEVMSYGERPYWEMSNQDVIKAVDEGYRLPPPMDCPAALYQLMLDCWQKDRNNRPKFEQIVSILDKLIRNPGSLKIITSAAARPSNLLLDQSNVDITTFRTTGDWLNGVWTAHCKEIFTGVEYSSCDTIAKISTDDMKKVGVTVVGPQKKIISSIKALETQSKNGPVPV
The settings on record: at 1 µM.

Sequence of Death-associated protein kinase 2 (Homo sapiens) (Q9UIK4 whole entry, looked up): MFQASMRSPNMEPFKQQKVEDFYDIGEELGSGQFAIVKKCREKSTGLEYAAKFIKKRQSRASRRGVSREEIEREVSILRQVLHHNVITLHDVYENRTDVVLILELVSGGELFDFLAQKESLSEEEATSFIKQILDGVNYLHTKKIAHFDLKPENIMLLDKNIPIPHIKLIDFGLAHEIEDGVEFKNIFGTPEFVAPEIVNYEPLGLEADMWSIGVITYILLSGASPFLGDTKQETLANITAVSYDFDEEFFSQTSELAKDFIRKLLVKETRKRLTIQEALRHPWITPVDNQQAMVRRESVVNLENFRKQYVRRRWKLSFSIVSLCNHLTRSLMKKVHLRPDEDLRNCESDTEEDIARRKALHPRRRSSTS
Sequence of Ephrin type-A receptor 2 (Homo sapiens) (P29317 whole entry): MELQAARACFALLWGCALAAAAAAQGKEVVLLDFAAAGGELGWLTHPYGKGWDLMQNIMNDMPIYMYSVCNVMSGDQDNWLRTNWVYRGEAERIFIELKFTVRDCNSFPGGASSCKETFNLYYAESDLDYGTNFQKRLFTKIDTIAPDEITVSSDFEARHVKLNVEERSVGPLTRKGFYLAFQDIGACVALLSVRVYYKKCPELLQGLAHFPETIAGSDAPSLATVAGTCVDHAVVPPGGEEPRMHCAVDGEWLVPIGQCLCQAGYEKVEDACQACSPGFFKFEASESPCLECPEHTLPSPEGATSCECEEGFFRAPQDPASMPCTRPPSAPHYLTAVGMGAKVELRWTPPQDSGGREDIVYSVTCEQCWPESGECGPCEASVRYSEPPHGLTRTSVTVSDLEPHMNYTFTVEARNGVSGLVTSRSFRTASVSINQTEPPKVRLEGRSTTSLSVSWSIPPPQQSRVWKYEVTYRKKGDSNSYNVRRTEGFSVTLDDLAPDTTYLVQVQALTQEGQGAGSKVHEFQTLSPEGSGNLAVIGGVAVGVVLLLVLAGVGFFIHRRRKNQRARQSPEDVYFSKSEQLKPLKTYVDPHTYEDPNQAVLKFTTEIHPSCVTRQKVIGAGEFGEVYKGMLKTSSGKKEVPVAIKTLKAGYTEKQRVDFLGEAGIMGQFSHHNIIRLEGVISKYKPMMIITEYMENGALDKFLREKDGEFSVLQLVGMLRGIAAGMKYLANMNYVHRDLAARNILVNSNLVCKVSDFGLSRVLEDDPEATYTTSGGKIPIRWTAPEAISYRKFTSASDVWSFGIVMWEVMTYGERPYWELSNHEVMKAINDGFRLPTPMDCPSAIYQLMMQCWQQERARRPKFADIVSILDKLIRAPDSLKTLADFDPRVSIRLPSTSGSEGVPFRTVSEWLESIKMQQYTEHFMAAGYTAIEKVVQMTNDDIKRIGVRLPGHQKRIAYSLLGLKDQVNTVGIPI
Sequence of Death-associated protein kinase 1 (Homo sapiens) (P53355 whole entry, looked up): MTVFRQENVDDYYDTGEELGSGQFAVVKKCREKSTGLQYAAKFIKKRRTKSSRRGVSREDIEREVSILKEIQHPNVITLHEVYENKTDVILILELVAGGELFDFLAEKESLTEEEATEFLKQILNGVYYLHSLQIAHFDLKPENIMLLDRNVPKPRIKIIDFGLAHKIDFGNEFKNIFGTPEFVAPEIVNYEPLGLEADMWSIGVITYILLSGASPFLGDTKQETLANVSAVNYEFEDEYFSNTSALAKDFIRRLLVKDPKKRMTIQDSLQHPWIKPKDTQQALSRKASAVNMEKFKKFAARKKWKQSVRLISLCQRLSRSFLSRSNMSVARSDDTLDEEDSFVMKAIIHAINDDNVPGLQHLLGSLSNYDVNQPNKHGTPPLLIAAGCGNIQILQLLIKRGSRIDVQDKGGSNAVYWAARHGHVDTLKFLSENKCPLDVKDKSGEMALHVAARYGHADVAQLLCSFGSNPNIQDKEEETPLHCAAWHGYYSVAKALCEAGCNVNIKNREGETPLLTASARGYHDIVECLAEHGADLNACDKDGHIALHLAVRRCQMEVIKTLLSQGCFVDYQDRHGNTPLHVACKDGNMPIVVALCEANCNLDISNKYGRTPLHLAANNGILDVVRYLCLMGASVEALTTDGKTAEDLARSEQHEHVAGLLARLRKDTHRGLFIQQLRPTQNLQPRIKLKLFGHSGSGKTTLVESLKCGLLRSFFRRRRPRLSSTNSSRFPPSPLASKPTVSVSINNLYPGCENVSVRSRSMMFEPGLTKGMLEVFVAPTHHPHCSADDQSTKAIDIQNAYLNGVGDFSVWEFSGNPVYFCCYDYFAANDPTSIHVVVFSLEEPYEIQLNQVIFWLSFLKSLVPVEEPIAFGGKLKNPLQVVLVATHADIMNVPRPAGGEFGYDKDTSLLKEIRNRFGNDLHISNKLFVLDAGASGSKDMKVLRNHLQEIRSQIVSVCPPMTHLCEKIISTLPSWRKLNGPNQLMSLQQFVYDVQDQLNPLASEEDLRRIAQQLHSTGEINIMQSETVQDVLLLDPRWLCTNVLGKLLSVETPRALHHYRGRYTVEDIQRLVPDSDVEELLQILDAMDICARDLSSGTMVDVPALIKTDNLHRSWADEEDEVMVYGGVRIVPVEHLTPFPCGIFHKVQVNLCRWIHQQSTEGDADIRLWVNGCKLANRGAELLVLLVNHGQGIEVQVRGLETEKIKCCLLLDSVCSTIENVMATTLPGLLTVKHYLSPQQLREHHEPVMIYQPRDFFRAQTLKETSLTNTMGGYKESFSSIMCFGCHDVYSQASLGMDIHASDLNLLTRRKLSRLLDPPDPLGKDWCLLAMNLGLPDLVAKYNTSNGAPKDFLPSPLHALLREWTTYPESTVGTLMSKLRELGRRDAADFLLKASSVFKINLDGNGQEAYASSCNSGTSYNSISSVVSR

`Nc1cccc(-c2cc3c(Oc4cccc(O)c4)ncnc3[nH]2)c1`: the residual activity in test [1] was determined as 101%; in test [2] it was 102%; in test [3], 91%; in [4], 104%; in test [5], 78%; in test [6] it was 23%. In addition, the residual activity is 4% in test [7]; 98% in test [8]; 84% in test [9]; 82% in test [10]; 32% in [11]; 89% in [12]. Moreover, the residual activity is 62% in test [13]; 2% in [14]; -1% in [15]; 30% in [16]; 2% in [17]; 4% in test [18].

Broadly, the residual activity is the signal under treatment as a percentage of the control signal.
